Screening data: PubChem BioAssay, several laboratories
The list is not random: actives were taken first. Their share in the collection is about 1.1%.
Yp Topo-I inh: blocks Yersinia pestis topoisomerase I activity; AID 504884; Y. pestis Topo-I cleavage product accumulation, plate reader; activity, % at 10 µM; hit rate 0.064% among 360,000; in the data active = activity above about 50%, passing the limit was not always enough
BH1578 lux ind: inducers of Vibrio cholerae quorum light production without autoinducers. V. cholerae BH1578 lux reporter, luminescence, 6 h. activation, % at 18.7 µM. hit rate 0.16% among 350,000. AID 588436; in the data active = activation mostly above about 9.7%, no sharp cut-off
CCHF vOTU inh: blocks the CCHF virus ovarian tumor domain protease; inhibition, % at 11.5 µM; CCHFV vOTU protease, Pep-AMC fluorescence; AID 651958; hit rate 0.55% among 370,000; in the data active = inhibition above about 30%; also: 0% = vehicle wells with enzyme and 100% = no enzyme wells
PrPC TRFRET: cell surface PrPC inhibition, primary TR-FRET screen. P04156. hit rate 0.43% among 370,000. inhibition, % at 13.8 µM. AID 720596. TR-FRET read-out; in the data active = inhibition above about 24%; also: 0% = median of the test wells and 100% = reference compound wells
PrPC TRFRET cf: cell surface PrPC inhibition, TR-FRET confirmation; shares compounds with PrPC TRFRET; cell surface PrPC level; inhibition, % at 13.8 µM; hit rate 65% among 1,500; AID 743200; in the data active = inhibition above about 25%
LD9 tox: kills or reduces viability of LD9 cells in PrPc counter-screen; LD9 cells cytotoxicity, luminescence viability; hit rate 29% among 1,500; shares compounds with PrPC TRFRET; inhibition, % at 13.8 µM; in the data active = inhibition above about 9.5%
The depositor's hits bear a star.

Results for O=C(CSc1ncnc2ccccc12)NCc1ccco1 ?
Yp Topo-I inh: -1.3; BH1578 lux ind: 0.7; CCHF vOTU inh: -8.9; PrPC TRFRET: 76.0*; PrPC TRFRET cf: 76.6*; LD9 tox: -1.4

How did COc1ccccc1C(=O)Nc1cccc(NC(=O)c2ccccc2C)c1 do in these assays?
Yp Topo-I inh: 4.9; BH1578 lux ind: -0.2; CCHF vOTU inh: -3.8; PrPC TRFRET: 4.5

What do the screens show for `O=C1OCCC1Sc1ncnc2sccc12` (stereo not drawn)?
Yp Topo-I inh: 0.1; BH1578 lux ind: -0.7; CCHF vOTU inh: 12.3; PrPC TRFRET: 31.5*; PrPC TRFRET cf: 32.3*; LD9 tox: 3.2

Results for O=C(Nc1ccc(OCC(=O)N2CCOCC2)cc1)c1ccccc1Cl ?
Yp Topo-I inh: 4.6; BH1578 lux ind: -0.3; CCHF vOTU inh: -13.0; PrPC TRFRET: 5.0

Results for CC(=O)c1sc(NC(=O)Cc2c(F)cccc2Cl)nc1C ?
Yp Topo-I inh: -8.5; BH1578 lux ind: -0.1; CCHF vOTU inh: 8.8; PrPC TRFRET: 40.9*; PrPC TRFRET cf: 43.5*; LD9 tox: -8.9

Results for COc1ccc(CC(=O)Nc2ccc(N3CCN(c4ccc(OC)cc4)CC3)c(C#N)c2)cc1 ?
Yp Topo-I inh: 7.2; BH1578 lux ind: inactive; CCHF vOTU inh: 6.8; PrPC TRFRET: 24.9*; PrPC TRFRET cf: 40.3*; LD9 tox: 12.8*

How did COc1ccc(CC2C(=O)NC(C)C(=O)N(C)C3Cc4ccc(cc4)Oc4cc(ccc4O)CC(C(=O)NC(C)C(=O)NC(C)C(=O)N2C)N(C)C3=O)cc1 (stereo not drawn) do in these assays?
Yp Topo-I inh: 11.0; BH1578 lux ind: inactive; CCHF vOTU inh: -5.0; PrPC TRFRET: 83.3*; PrPC TRFRET cf: 90.3*; LD9 tox: 34.4*

How did CCCCc1nc(Cl)c(C#N)c2c1CCC2 do in these assays?
Yp Topo-I inh: -5.6; BH1578 lux ind: 0.5; CCHF vOTU inh: -1.4; PrPC TRFRET: 5.9

Results for Cc1ccc(OCC(=O)Nc2ccc(N3CCOCC3)cc2)cc1 ?
Yp Topo-I inh: -0.5; BH1578 lux ind: -1.5; CCHF vOTU inh: -1.4; PrPC TRFRET: 9.2

How did COc1ccc(NC(=O)NC2CCN(S(=O)(=O)c3ccc(F)cc3)CC2)cc1OC do in these assays?
CCHF vOTU inh: 5.9; PrPC TRFRET: 13.8

What do the screens show for `COc1cccc2sc3ccc(C#Cc4ccc(N)cc4)cc3c(=O)c12`?
Yp Topo-I inh: -1.6; BH1578 lux ind: inactive; CCHF vOTU inh: 9.6; PrPC TRFRET: 20.1

What do the screens show for `CSc1ccc(CN2CCC2(C)C(=O)NCc2cccc(C(F)(F)F)c2)cc1` (stereo not drawn)?
Yp Topo-I inh: 31.1; BH1578 lux ind: -0.5; CCHF vOTU inh: 9.8; PrPC TRFRET: -7.1

What do the screens show for `COC(=O)Cn1c(C)c(/C=C/c2cc[n+](C)cc2)c2ccccc21`?
Yp Topo-I inh: 0.5; BH1578 lux ind: -0.8; CCHF vOTU inh: 5.0; PrPC TRFRET: -22.6

Results for CCCCC(=O)NC(c1ccccc1Cl)c1ccc2cccnc2c1O (stereo not drawn) ?
Yp Topo-I inh: -0.8; BH1578 lux ind: inactive; CCHF vOTU inh: 3.5; PrPC TRFRET: 38.6*; PrPC TRFRET cf: 31.6*; LD9 tox: 30.2*

Results for CS(=O)(=O)Nc1ccccc1C(=O)N1CCOCC1 ?
Yp Topo-I inh: 0.1; BH1578 lux ind: -11.1; CCHF vOTU inh: 2.6; PrPC TRFRET: 34.3*; PrPC TRFRET cf: 9.3; LD9 tox: -4.7

Results for COc1ccccc1N(C(=O)c1ccncc1)c1nc(-c2ccc([N+](=O)[O-])cc2)cs1 ?
Yp Topo-I inh: -5.5; BH1578 lux ind: -2.7; CCHF vOTU inh: -0.1; PrPC TRFRET: 26.1*; PrPC TRFRET cf: 37.6*; LD9 tox: -3.1

Results for O=C(COC(=O)c1cccnc1Nc1cccc(C(F)(F)F)c1)NC1CCS(=O)(=O)C1 (stereo not drawn) ?
Yp Topo-I inh: 5.7; BH1578 lux ind: inactive; CCHF vOTU inh: 2.7; PrPC TRFRET: 0.3

How did COC(=O)C1=C(C)N(Cc2cccc(C(F)(F)F)c2)C(=NCc2cc(OC)c(OC)c(OC)c2)NC1CCc1ccccc1 (stereo not drawn) do in these assays?
CCHF vOTU inh: 21.6; PrPC TRFRET: 31.3*; PrPC TRFRET cf: 26.1*; LD9 tox: 5.2

How did CN(C)S(=O)(=O)c1cccc(NC(=O)CSc2ncnc3ccccc23)c1 do in these assays?
Yp Topo-I inh: 10.5; BH1578 lux ind: inactive; CCHF vOTU inh: -8.3; PrPC TRFRET: 51.4*; PrPC TRFRET cf: 77.1*; LD9 tox: -4.0

Results for O=[N+]([O-])c1cccnc1S(=O)(=O)c1ccccc1 ?
Yp Topo-I inh: -0.6; BH1578 lux ind: 0.4; CCHF vOTU inh: 14.8; PrPC TRFRET: 38.0*; PrPC TRFRET cf: -6.7; LD9 tox: 97.8*

What do the screens show for `O=C(Nc1cc(S(=O)(=O)N2CCOCC2)ccc1N1CCCC1)c1cc2c(s1)CCCC2`?
PrPC TRFRET: 52.1*; PrPC TRFRET cf: 74.7*; LD9 tox: -5.1

Results for O=C(NC1CCCCC1)c1c2c(nc3ccccc13)CCC2 ?
Yp Topo-I inh: 3.5; BH1578 lux ind: 0.7; CCHF vOTU inh: -5.7; PrPC TRFRET: -5.3

How did O=C(CSc1ccc2ccccc2c1Br)Nc1cccc(S(=O)(=O)NC2=NCCCCC2)c1 do in these assays?
Yp Topo-I inh: 30.8; BH1578 lux ind: -0.3; CCHF vOTU inh: 3.6; PrPC TRFRET: 39.3*; PrPC TRFRET cf: 47.6*; LD9 tox: -0.1

Results for COC(=O)C1=C(C)N(CC(C)C)C(=S)NC1c1ccc(-c2ccccc2)cc1 (stereo not drawn) ?
CCHF vOTU inh: 15.1; PrPC TRFRET: 25.0*; PrPC TRFRET cf: 13.6; LD9 tox: -0.3

What do the screens show for `O=c1oc2cc(O)ccc2c2ccccc12`?
Yp Topo-I inh: -6.0; BH1578 lux ind: -2.8; CCHF vOTU inh: 3.2; PrPC TRFRET: 28.1*; PrPC TRFRET cf: 32.7*; LD9 tox: 0.5

What do the screens show for `Cc1ccccc1NC(=O)CSc1nc(COc2ccccc2)nc2ccccc12`?
Yp Topo-I inh: -1.1; BH1578 lux ind: inactive; CCHF vOTU inh: -1.6; PrPC TRFRET: 2.9

Results for CCOC(=O)Cc1csc(NC(=O)c2ccc(S(=O)(=O)N3CCCCC3)cc2)n1 ?
Yp Topo-I inh: 23.6; BH1578 lux ind: -1.7; CCHF vOTU inh: 4.8; PrPC TRFRET: -1.6

How did O=C(NC1CCCCCC1)c1cc(S(=O)(=O)N2CCOCC2)ccc1N1CCCCC1 do in these assays?
Yp Topo-I inh: -4.3; BH1578 lux ind: -0.5; CCHF vOTU inh: 24.0; PrPC TRFRET: 28.0*; PrPC TRFRET cf: 17.9; LD9 tox: -2.8

What do the screens show for `CCCCN1C(=O)/C(=C\c2ccco2)C(=O)N(CCc2ccccc2)C1=O`?
Yp Topo-I inh: -2.7; BH1578 lux ind: inactive; CCHF vOTU inh: -11.0; PrPC TRFRET: 1.5

Results for Cc1ccccc1NC(=O)c1ccc(Cl)c(NC(=O)c2cccnc2)c1 ?
CCHF vOTU inh: 3.3; PrPC TRFRET: 1.3

What do the screens show for `O=C(CN1CCCCC1)Nc1c2c(nc3ccccc13)N(c1ccccc1)CC2`?
Yp Topo-I inh: 34.9; BH1578 lux ind: -3.2; CCHF vOTU inh: -77.3; PrPC TRFRET: 44.0*; PrPC TRFRET cf: 102.2*; LD9 tox: 11.6*

Results for CN(C)c1ccc(-[n+]2c(-c3ccccc3)cc(-c3ccccc3)cc2-c2ccccc2)cc1 ?
Yp Topo-I inh: 23.0; BH1578 lux ind: -0.5; CCHF vOTU inh: -1.7; PrPC TRFRET: 30.8*; PrPC TRFRET cf: 41.1*; LD9 tox: 47.2*
